Each molecule was assayed on DDR1.
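Note: kd values determined as follow-up on hits from a single-replicate KINOMEscan panel screen.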

SMILES	Kd
COc1ccc(-c2oc3ncnc(N)c3c2-c2ccc(OC)cc2)cc1 [SB-589132]	650 nM
Fc1ccc(Nc2nccc(-c3c(-c4ccc(Cl)cc4)nn4ncccc34)n2)cc1F [GW829058]	750 nM
COc1ccc(NC(=O)Nc2ccc(C)c(-c3ccc(C(=O)Nc4ccncc4)cc3)c2)cc1 [GSK1398475]	860 nM
O=C(Nc1ccccc1)Nc1ccc(Oc2ccc3nccn3n2)cc1	9.3 nM
Cc1ccc(NC(=O)c2cccc(C#N)c2)cc1-c1ccc(C(=O)Nc2ccncc2)cc1 [GSK1398463]	22 nM
FC(F)(F)c1ccc(-c2nn3ncccc3c2-c2ccnc(Nc3cccc(C(F)(F)F)c3)n2)cc1 [GW828205]	> 10000 nM
Cn1cc(-c2ccc3c(c2)CCN3C(=O)Cc2cccc(C(F)(F)F)c2)c2c(N)ncnc21 [GSK2606414]	280 nM
Cn1ccc2ncnc(Oc3ccc(NC(=O)Nc4cccnc4)c(Cl)c3)c21	57 nM

The molecules below were run on DDR2.

SMILES	Kd
O=C(Nc1ccccc1)Nc1ccc(Oc2ccc3nccn3n2)cc1	3 nM
Cc1ccc(NC(=O)c2cccc(C#N)c2)cc1-c1ccc(C(=O)Nc2ccncc2)cc1 [GSK1398463]	140 nM
Cn1ccc2ncnc(Oc3ccc(NC(=O)Nc4cccnc4)c(Cl)c3)c21	76 nM

The molecules below were run on T1, DMPK2.
T1 construct: gene CDC42BPG

SMILES	Kd
Clc1cccc(-c2nc(Nc3ccncc3)c3ccccc3n2)c1 [GW873004]	> 10000 nM
CNc1nccc(-c2c(-c3ccc(F)cc3)ncn2CCCN2CCOCC2)n1 [SB-222516]	> 10000 nM
CCCc1ccc(S(=O)(=O)NC2CCN(c3ccnc(Nc4ccc(OC)cc4)n3)C2)cc1 (stereo not drawn) [GSK1379737]	> 10000 nM

Each molecule was assayed on T2, DRAK1.
T2 construct: gene STK17A

SMILES	Kd
C[C@H]1CC[C@@H](C(=O)Nc2ccccc2)CN1c1cc(-c2ccc3c(N)n[nH]c3c2)nc(N)n1 [GSK2283293]	11 nM
Nc1nc(-c2ccc3c(N)n[nH]c3c2)cc(N2CCCCC2)n1 [GSK2228768]	110 nM
CC(C)(C)c1ccc(-n2cnc3c(N)ncnc32)cc1 [SKF-97263]	450 nM
Fc1cccc(COc2ccc(Nc3ncnc4nn5ccccc5c34)cc2Cl)c1 [GW689066]	> 10000 nM

From paper PMC5540273 (PLoS ONE, 2017)
